Screens from PubChem BioAssay.
In the library only some 21% were active in any assay of this set; here they are far more common.
CHX counter: affects cycloheximide protein synthesis inhibition readout, counter-screen | AID 2314 | hit rate 12% among 300,000 | cell reporter, cycloheximide protein synthesis inhibition counterscreen | max response, %; in the data active = max response mostly above about 13%, no sharp cut-off; inactive = mostly below about 14%; also: read at 38.3 µM for the half of the compounds with a filed dose
Pf growth 48h: P. falciparum growth inhibition at 48 hours (one generation) | P. falciparum luciferase growth in erythrocytes, 48 h | Potency, µM (doses to about 28.7 µM), actives largely listed as inhibitors | hit rate 5.9% among 310,000
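First compound was added to culture medium, then infected red cells at 0.1% parasitemia and 2% hematocrit (final). After incubation at 37 C under 5% CO2, luciferase detection reagent was dispensed and light output recorded.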
Sm TGR block: inhibitors of Schistosoma mansoni thioredoxin glutathione reductase | purified TGR, DTNB reduction, TNB absorbance 405 nm | hit rate 3% among 360,000 | Potency, µM (top dose mostly 114 µM), usual class: inhibitors; also: nearly all actives have a fitted effect of over 60% in size
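First, TGR (20 nM dispensed) and NADPH were mixed with compound. Second, a 15 min room-temperature incubation followed. Third, further NADPH and then DTNB were added to start the reaction. Finally, TNB absorbance was monitored kinetically.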
NS1 function inh: blocks influenza NS1 protein function; Potency, µM (series often up to 46.1 µM); hit rate 0.4% among 270,000; AID 2326; calls by dose curve; also: actives are rising curves; nearly all actives have a fitted effect of over 50% in size
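Growth recovery, yeast-based: influenza A NS1 expressed in S. cerevisiae causes slow growth, and suppressors are detected by OD600. The parent strain without NS1 is used as positive control.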
Pf growth 96h: P. falciparum growth inhibition at 96 hours | P. falciparum luciferase reporter growth, 96 h | Potency, µM (doses to about 28.7 µM), most hits filed as inhibitors | hit rate 6.9% among 320,000 | AID 504834
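Two-generation exposure (96 h) targets delayed-death phenotype. Reporter parasites carrying integrated firefly luciferase, in red cells at 2% hematocrit and 0.05% parasitemia final, kept at 37 C, 5% CO2; luminescence loss indicates inhibition.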
Shiga toxin inh: blocks Shiga toxin action in Vero cells; AID 2315; hit rate 9.2% among 290,000; Vero cells, Shiga toxin protein synthesis inhibition reporter; inhibition, % at 38.7 µM; in the data active = inhibition mostly above about 28%, no sharp cut-off; inactive = mostly below about 43%
Large screens that a line does not name were inactive. Unless noted, calls follow the shape of the dose curve; as a rule, active = well fitted curve in the direction sought with a large enough effect; inconclusive = small, poorly fitted or top-dose-only effect, or another doubt; inactive = no such curve, though single readings can be large; an effect the other way counts as inactive or inconclusive.

COc1ccccc1N1CCN(/N=C/c2cc(OC)c(O)c(OC)c2)CC1	none
COc1cccc(CC(=O)N2CCN(c3ccccc3[N+](=O)[O-])CC2)c1	Pf growth 96h inconclusive (no result: NS1 function inh)
COc1ccc(OCC(=O)N2CCC(Cc3ccccc3)CC2)cc1	Pf growth 96h inconclusive
Cc1cccn2cc(-c3ccccc3)nc12	CHX counter 52, Pf growth 96h inconclusive, Shiga toxin inh 64
Cc1ccc(C)c(OCc2cc(C(=O)NC(C)c3cnn(C)c3)no2)c1 (configuration not stated)	Pf growth 48h inconclusive, Pf growth 96h inconclusive
O=C(/C=C/c1ccc(Cl)cc1)OCC(=O)c1ccc[nH]1	none (no result: CHX counter, NS1 function inh, Shiga toxin inh)
O=C(NC1CC(=O)N(c2ccc(F)cc2)C1)C(=O)c1c[nH]c2ccccc12 (configuration not stated)	none (no result: CHX counter, NS1 function inh, Shiga toxin inh)
CN(C(=O)c1ccc(COc2ccccc2Br)o1)c1ccccc1	CHX counter 15.3, Shiga toxin inh 27.0 (no result: NS1 function inh)
O=C(Cn1nc(CNc2ccc(Cl)cc2)[n+]2c1CCCCC2)c1ccccc1	Pf growth 48h 0.93µM, Pf growth 96h inconclusive
Cc1ccc(NC2=Nc3ccccc3CS2)cc1	CHX counter 37.7
COC(=O)c1nn(-c2ccc3c(c2)OCO3)cc1O	CHX counter 33
Cn1c(CN2CCOCC2)nc2cc(NC(=O)c3ccccc3Cl)ccc21	none
CC(=O)Nc1ccc(C(=O)NNC(=O)c2cccc(C)c2)cc1	none
COc1cccc2sc(N(CCN(C)C)C(=O)c3ccc4c(c3)CCCC4)nc12	Pf growth 48h 10µM, Pf growth 96h inconclusive
CC(C)(C)C(=O)Nc1cccc(OC(F)(F)C(F)Cl)c1 (configuration not stated)	none
CCOC(=O)C1=C(O)C(=O)N(c2ccc(S(N)(=O)=O)cc2)C1c1ccc([N+](=O)[O-])cc1 (configuration not stated)	none
O=C1CC(N2CCN(C3CC(=O)N(CCc4ccccc4)C3=O)CC2)C(=O)N1CCc1ccccc1 (configuration not stated)	none
CNCc1sccc1C	Pf growth 96h inconclusive (no result: NS1 function inh)
CCN(CC)S(=O)(=O)c1ccc(N2CCOCC2)c(NC(=O)COc2ccccc2C#N)c1	Pf growth 48h 12µM, Pf growth 96h inconclusive
Cc1ccc(NC(=O)c2sc3nc(CCl)[nH]c(=O)c3c2C)c(C)c1	Pf growth 48h inconclusive, Sm TGR block 20µM, Pf growth 96h inconclusive, Shiga toxin inh 59.5 (no result: NS1 function inh)
CCCC(=O)C1=C(O)C(C(=O)OC)C(C)(C)CC1=NCCc1ccccc1 (configuration not stated)	Pf growth 96h inconclusive
O=C(CC(=O)c1c(F)cccc1Cl)c1ccccc1O	CHX counter 55, Pf growth 48h 12µM, Pf growth 96h inconclusive, Shiga toxin inh 52
CC(C)n1cc(CN2CCN(CCc3ccccc3)C(CCO)C2)cn1 (configuration not stated)	Pf growth 96h 15µM
Cc1cccc(NC(=O)CSc2nnc(-c3cc(C)n(-c4ccccc4)c3C)o2)c1C	CHX counter 25, NS1 function inh inconclusive, Pf growth 96h inconclusive, Shiga toxin inh 33
COc1ccccc1-n1cnc2cc(NC(=O)c3ccco3)ccc21	none (no result: Pf growth 96h)
CCC(=O)Nc1ccc(-c2nnc(-c3ccccc3)o2)cc1	CHX counter 18
COc1cc(C)ccc1S(=O)(=O)N1CCN(C23CC4CC(CC(C4)C2)C3)CC1	none (no result: Pf growth 96h)
Cc1cc(C(F)(F)F)n2nc(-c3cccs3)cc2n1	CHX counter 31, Shiga toxin inh 39
Cc1ccc(-c2noc(C3CCCN(C(=O)c4cccc([N+](=O)[O-])c4)C3)n2)o1 (configuration not stated)	CHX counter 39, Shiga toxin inh 85
O=C(c1ccc(F)cc1)C1CCN(Cc2ccc(F)cc2)CC1	none
CCN(CC(=O)Nc1cc(C)on1)CC(=O)Nc1ccccc1C(F)(F)F	none (no result: CHX counter, NS1 function inh, Shiga toxin inh)
O=C(Nc1nc2c(s1)CCCC2)c1nn(Cc2ccccc2)c(=O)c2ccccc12	Pf growth 48h inconclusive, Pf growth 96h inconclusive
CCc1cc2c(=O)c(-c3nc4ccccc4n3C)c(C)oc2c(CN(CC)CC)c1O	none
CCOc1ccccc1NC(=S)NC1CCCCC1	Pf growth 48h inconclusive
Cc1cc(NC2CCCCC2)nc(NCc2ccccc2)n1	Pf growth 48h 1.85µM, Pf growth 96h 1.47µM
Cc1ccc(C(=O)CCS(=O)(=O)c2ccc(F)cc2)cc1	CHX counter 25, Sm TGR block 0.32µM, Shiga toxin inh 26
Cc1ccc(C2(c3ccccc3)NC(=O)N(CC(=O)N(C)C3CCS(=O)(=O)C3)C2=O)cc1C (configuration not stated)	Pf growth 48h inconclusive, Pf growth 96h inconclusive (no result: CHX counter, NS1 function inh, Shiga toxin inh)
CN=c1c([N+](=O)[O-])nn(-c2ccc3c(c2)OCCO3)n1O	CHX counter 32, Shiga toxin inh 61
O=C(CSc1nccn1C1CCCC1)Nc1ccc(C(F)(F)F)cc1	none (no result: CHX counter, Pf growth 48h, NS1 function inh, Pf growth 96h, Shiga toxin inh)
Cc1cc(Cl)cc2c(N=Nc3ccccc3C(=O)O)c(O)[nH]c12	Pf growth 48h inconclusive
CN1CCCN(C(=O)c2ccccc2Cl)CC1	Pf growth 96h inconclusive
CCOc1ccccc1C(=O)OCC(=O)Nc1cc(Cl)ccc1Oc1ccccc1	Pf growth 96h inconclusive
CC12CCC(/C(=N/O)C1=O)C2(C)C (configuration not stated)	none (no result: Pf growth 48h, Sm TGR block, NS1 function inh, Pf growth 96h)
COC(=O)c1sccc1NC(=O)Cc1ccc(Br)cc1	CHX counter 26.5, Shiga toxin inh 31.8 (no result: NS1 function inh)
Cc1occc1C(=O)N1CCN(S(=O)(=O)c2ccccc2)CC1	Pf growth 96h inconclusive
COc1ccc(NC(=O)c2cnc(SC)nc2)cc1	CHX counter 32
CCc1nnc(NC(=O)Nc2ccc(OC)cc2)s1	CHX counter 24 (no result: Pf growth 48h)
O=C(O)[C@@H]1[C@@H](C(=O)Nc2ccccc2)[C@@H]2C=C[C@@H]1O2	none (no result: CHX counter, Pf growth 48h, Sm TGR block, Pf growth 96h, Shiga toxin inh)
